Here are results for 51 compounds from PubChem BioAssay.

Assay [1] in a line: polyglutamine-triggered caspase-3 activation inhibitors, cell-based (AID 1583). As to conditions: polyglutamine-induced caspase-3 activation, cell assay; stronger effect = higher value;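 tested at 10 µM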.
Assay [2] in a line: suppressors of polyQ aggregation in yeast, 75Q-TubU reporter (AID 1593). As to conditions: Yeast 75Q polyglutamine aggregation reporter.
The nature of assay [3]: rescue of polyQ-huntingtin neuronal dysfunction in worms, whole organism, C. elegans mechanosensory neurons, N-terminal huntingtin (AID 1599). The following applies: touch response, stronger effect = higher value.
A short description of assay [4]: inhibitors of mitochondrial cytochrome c release, biochemical, purified mitochondria (AID 1603).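 Note: mouse liver mitochondria challenged with calcium chloride; signal normalized to the plate average as 100%.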 As to conditions: stronger effect = lower value.
A short description of assay [5]: inhibitors of polyQ protein aggregation (AID 1604). The following applies: polyglutamine-induced protein aggregation inhibition assay; stronger effect = higher value; tested at 2.5 µM.

SMILES strings stand for the structures. Values joined by “and” are separate entries in the source; they are usually repeats but may differ in a detail not shown here. Equal entries are not always repeated. For part of these data: Potency and affinity values are given separately.

As usually defined, the inhibition is the relative decrease from the control value, in per cent. For the compound `CCCCCC(C)N` (stereo not given), in assay [1], the inhibition is -8.68%. Moreover, the score in assay [2] was 1.2. The rescue above control in assay [3] was determined as 1.21. Also, in assay [4], the cytochrome c release ratio was 1.02. Also, the inhibition of aggregation in assay [5] is -9.09%.
The like results for `COc1cccc(OC)c1C(=O)N[C@@H]1C(=O)N2[C@@H]1SC(C)(C)[C@@H]2C(=O)O` were, in that order, 11.5%, 1.48, -12.3, 0.93 and 45.9%.
The like results for `Nc1ccc(C(=O)NCC(=O)O)cc1` were, in that order, 5.11%, 1.21, 11.2, 1.41 and 83.6%.
The like results for `Nc1nc(=S)c2[nH]cnc2[nH]1` were, in that order, 7.19%, 1.07, -10.2, 0.96 and 83.1%.
With `CCCCCCOc1ccccc1C(N)=O`, the inhibition in assay [1] came to 0.61%. The same compound gave a score in assay [2] of 0.45. The compound also displayed a rescue above control in assay [3] of -0.6. In assay [4], the cytochrome c release ratio is 1.11. Moreover, the inhibition of aggregation in assay [5] is 67.5%.
For the compound `O=C1C(O)=C(O)C(=O)C(O)=C1O`, in assay [1], the inhibition was 0.61%. The compound also displayed a score in assay [2] of 0.92. In assay [3], this compound came in with a rescue above control of -5.82. The cytochrome c release ratio in assay [4] was found to be 1.43. The inhibition of aggregation in assay [5] came to 8.97%.
The like results for `CCC(Cc1c(I)cc(I)c(N)c1I)C(=O)O` (stereo not given) were, in that order, -9.96%, -1.24, -0.81, 1.14 and 1.96%.
With `NC[C@H](O)c1ccc(O)c(O)c1`, the inhibition in assay [1] is 10.9%. The compound also returned a score in assay [2] of 1.61. The same compound returned a rescue above control in assay [3] of -5.19. Moreover, the cytochrome c release ratio in assay [4] came to 1.03. The inhibition of aggregation in assay [5] is 44.7%.
For `Oc1c(I)cc(I)c2cccnc12`, the inhibition in assay [1] worked out at 17.6%. The compound also gave a score in assay [2] of -0.2. For the same compound, the rescue above control in assay [3] was -12.4. The cytochrome c release ratio in assay [4] was 1.04. In assay [5], the inhibition of aggregation was 24.2%.
The like results for `CC(=O)Oc1cccc(O)c1` were, in that order, -9.3%, 1.19, 8.59, 0.86 and -34.2%.
The matching figures for `CN1CCCN=C1COC(=O)C(O)(c1ccccc1)C1CCCCC1` (stereo not given): 21.6%, 1.24, 4.84, 0.8 and 60.8%.
The matching figures for `CCCc1ncc(C[n+]2ccccc2C)c(N)n1`: -2.36%, 1.6, -0.43, 0.95 and 84.8%.
With `Cc1ccc(C(=O)C(C)CN2CCCCC2)cc1` (stereo not given), in assay [1], the inhibition is -24.9%. Further, the score in assay [2] is 0.57. Also, the rescue above control in assay [3] was -2.41. Besides, the cytochrome c release ratio in assay [4] was 0.96. In assay [5], the inhibition of aggregation is 37.2%.
In the case of `CC(=O)OCC(COC(C)=O)OC(C)=O`, the inhibition in assay [1] worked out at 0.15%. Also, in assay [2], the score was found to be 1.44. The same compound had a rescue above control in assay [3] of -1.97. Further, in assay [4], the cytochrome c release ratio was 1.1. Besides, the inhibition of aggregation in assay [5] came to 72.7%.
`Nc1ccc(S(=O)(=O)Nc2nccs2)cc1`: in assay [1], the inhibition is 6.1%. The compound also returned a score in assay [2] of 1.37. The same compound displayed a rescue above control in assay [3] of -1.24. The cytochrome c release ratio in assay [4] is 0.85. Also, the inhibition of aggregation in assay [5] turned out to be 66.2%.
The matching figures for `CCCCOC(=O)c1ccc(N)cc1`: 10.7%, 0.73, 12.6, 0.92 and 7.84%.
Take `Cc1cc(C)nc(NS(=O)(=O)c2ccc(N)cc2)n1`: in assay [1], the inhibition was 5.54%. In assay [2], this compound returned a score of 1.45. Further, in assay [3], the rescue above control was -12.8. Moreover, the cytochrome c release ratio in assay [4] amounted to 1.13. Further, the inhibition of aggregation in assay [5] is 22.2%.
The matching figures for `O=C1OC(c2ccc(O)cc2)(c2ccc(O)cc2)c2ccccc21`: -3.42%, 1.29, 8.67, 4.22 and 70.1%.
The matching figures for `O=C(O)c1cccnc1Nc1cccc(C(F)(F)F)c1`: 18.6%, -0.01, 7.18, 0.87 and -18.2%.
Turning to `CN(C)CCCN1c2ccccc2Sc2ccc(C(F)(F)F)cc21`, in assay [1], the inhibition was determined as 30.2%. In assay [2], this compound had a score of 1.13. Besides, in assay [3], the rescue above control was found to be 19.8. For the same compound, in assay [4], the cytochrome c release ratio is 0.7. Also, the inhibition of aggregation in assay [5] came out at 76%.
The matching figures for `COc1cc(NS(=O)(=O)c2ccc(N)cc2)nc(OC)n1`: 1.07%, 1.14, -2.33, 0.86 and 67.5%.
The matching figures for `CCC(=O)O[C@H]1[C@H](O[C@@H]2[C@@H](C)[C@H](O[C@H]3C[C@@](C)(OC)[C@@H](O)[C@H](C)O3)[C@@H](C)C(=O)O[C@H](CC)[C@@](C)(O)[C@H](O)[C@@H](C)C(=O)[C@H](C)C[C@@]2(C)O)O[C@H](C)C[C@@H]1N(C)C`: -0.34%, -0.96, 11.4, 1.02 and 87.3%.
The like results for `Nc1ccc(C(=O)O)cc1` were, in that order, 2.66%, 1.16, -2.5, 0.9 and 72.2%.
Consider `O=C1OCCN1/N=C/c1ccc([N+](=O)[O-])o1`, for which the inhibition in assay [1] was 4.31%. In addition, in assay [2], the score came out at 0.66. In assay [3], this compound came in with a rescue above control of 4.89. Also, in assay [4], the cytochrome c release ratio worked out at 1.17. Moreover, the inhibition of aggregation in assay [5] amounted to 27%.
The matching figures for `N=C(N)N`: 11.9%, 0.82, -2.24, 0.89 and 73.1%.
The like results for `Oc1cccc(O)c1` were, in that order, 9.11%, 1.66, 3.39, 0.9 and 60.3%.
The like results for `CC(=O)NS(=O)(=O)c1ccc(N)cc1` were, in that order, 11.3%, 1.36, -14.1, 1.02 and 48.5%.
For `CC1(C)S[C@@H]2[C@H](NC(=O)[C@H](N)c3ccccc3)C(=O)N2[C@H]1C(=O)O`, the inhibition in assay [1] worked out at 14.1%. The score in assay [2] is 1.62. The rescue above control in assay [3] is -3.83. The cytochrome c release ratio in assay [4] was found to be 1.35. Besides, the inhibition of aggregation in assay [5] came to 80.3%.
The matching figures for `CCC1(C)CC(=O)NC1=O` (stereo not given): 3.06%, 1.25, 1.02, 1.3 and 4.76%.
The matching figures for `O=C(O)CCCCC1CCSS1` (stereo not given): -33.9%, 0.61, 2.24, 0.89 and 39.2%.
The matching figures for `CCCCC1C(=O)N(c2ccccc2)N(c2ccc(O)cc2)C1=O` (stereo not given): -30.1%, 0.89, -3.48, 0.98 and 61%.
`Cc1ccsc1/C=C/C1=NCCCN1C`: the inhibition in assay [1] turned out to be 26.5%. The compound also came in with a score in assay [2] of 0.99. Besides, the rescue above control in assay [3] was -7.31. Besides, the cytochrome c release ratio in assay [4] was 0.66. Also, the inhibition of aggregation in assay [5] turned out to be 25.5%.
The like results for `O=C(O)c1cc(=O)c2ccccc2o1` were, in that order, 6.16%, 1.58, -0.59, 0.94 and 87.2%.
Consider `CCCCOc1cc(C(=O)NCCN(CC)CC)c2ccccc2n1`, for which the inhibition in assay [1] was -0.9%. This compound showed a score in assay [2] of 1.3. Further, the rescue above control in assay [3] is -3.49. In addition, the cytochrome c release ratio in assay [4] came to 1.15. The inhibition of aggregation in assay [5] was determined as 50%.
Take `Oc1ccc(Cl)cc1Cc1cc(Cl)ccc1O`: the inhibition in assay [1] turned out to be 7.6%. Further, the score in assay [2] is -0.49. Further, the rescue above control in assay [3] is 0. The cytochrome c release ratio in assay [4] is 0.36. Besides, the inhibition of aggregation in assay [5] came to 29.6%.
The matching figures for `CC1(C)S[C@@H]2[C@H](NC(=O)C(C(=O)O)c3ccccc3)C(=O)N2[C@H]1C(=O)O` (stereo not given in full): 9.67%, 1.9, -7.2, 0.95 and 60.9%.
The like results for `COc1cc(C(=O)NCc2ccc(OCCN(C)C)cc2)cc(OC)c1OC` were, in that order, 17.1%, 1.06, -0.31, 0.61 and 75.6%.
The matching figures for `CCN(CC)CCNC(=O)COc1ccc(OC)cc1`: 62%, 1.13, -1.97, 0.98 and 72.2%.
Take `CCCCCCCCCCCCCCCCCCOCC(O)CO` (stereo not given): in assay [1], the inhibition is -51.6%. Also, the score in assay [2] is 1.03. The rescue above control in assay [3] was 2.94. For the same compound, in assay [4], the cytochrome c release ratio came out at 1. For the same compound, the inhibition of aggregation in assay [5] was 34.7%.
On to `Cc1nc2sccn2c(=O)c1CCN1CCC(=C(c2ccc(F)cc2)c2ccc(F)cc2)CC1`, for which the inhibition in assay [1] is -6.39%. In assay [2], this compound showed a score of 1.46. The same compound showed a rescue above control in assay [3] of 0. The cytochrome c release ratio in assay [4] amounted to 0.36. The inhibition of aggregation in assay [5] turned out to be 7.32%.
The matching figures for `O=c1c(O)c(-c2ccc(O)c(O)c2)oc2cc(O)cc(O)c12`: 24.5%, 1.53, 8.75, 1.04 and 87.3%.
The like results for `COc1ccc2[nH]cc(CCNC(C)=O)c2c1` were, in that order, -10%, 1.34, 0.33, 0.49 and 46.1%.
The matching figures for `COc1ccc(CN(CCN(C)C)c2ncccn2)cc1`: 10.6%, 1.36, 1.69, 1.27 and 22.2%.
Turning to `CCN(CC)CCOc1ccc(/C(=C(\Cl)c2ccccc2)c2ccccc2)cc1`, the inhibition in assay [1] was -2.8%. Besides, in assay [2], the score was -0.01. Also, in assay [3], the rescue above control was determined as 11.2. The cytochrome c release ratio in assay [4] was determined as 4.67. In addition, in assay [5], the inhibition of aggregation is 46.5%.
The like results for `C=CCc1ccc(O)c(OC)c1` were, in that order, -5.5%, 1.31, 11.4, 1.29 and 81.4%.
The like results for `NCCCC(=O)O` were, in that order, 15.3%, 1.12, -4.87, 0.87 and 18.5%.
For the compound `CN(C)CCCN1c2ccccc2Sc2ccccc21`, the inhibition in assay [1] is -14.3%. In assay [2], this compound yielded a score of 1.56. This compound also gave a rescue above control in assay [3] of 23.4. Moreover, the cytochrome c release ratio in assay [4] was determined as 1.27. In addition, the inhibition of aggregation in assay [5] is 23.9%.
The like results for `O=C1c2cccc(O)c2C(=O)c2c(O)cccc21` were, in that order, -36.4%, -0.3, -2, 1.21 and 58.9%.
The like results for `COc1ccc2cc3[n+](cc2c1OC)CCc1cc2c(cc1-3)OCO2` were, in that order, -15.4%, 0.32, 10.8, 0.96 and 65.2%.
For `CC(=O)Nc1ccccc1`, the inhibition in assay [1] was 14.3% and 16.3%. The score in assay [2] is 1.29 and 1.35. Besides, the rescue above control in assay [3] was -5.57 and 2.9. The cytochrome c release ratio in assay [4] is 1.36 and 1.09. Besides, the inhibition of aggregation in assay [5] is 42.4% and 85.9%.
For `CCn1cc(C(=O)O)c(=O)c2cc(F)c(N3CCNC(C)C3)c(F)c21` (stereo not given), in assay [1], the inhibition was -6.75%. In addition, the score in assay [2] is 1.15. The compound also showed a rescue above control in assay [3] of 3.68. The cytochrome c release ratio in assay [4] came out at 1.13. The inhibition of aggregation in assay [5] was determined as 80.3%.
